# Screening data as filed in PubChem BioAssay.
# This is a sample that favours compounds with a hit; in the whole collection about 4.3% have one here.
# CHOP inhibitor: CHOP inhibition in unfolded protein response. CHO-K1 CHOP-promoter luciferase, tunicamycin-induced, 15-18 h. hit rate 3.8% among 220,000. AID 2732. inhibition, % at 10 µM;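 active = compounds that reduced the stress-induced luciferase reporter signal by more than about 70% of percent inhibition, limit read from the data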;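 also: 0% = tunicamycin plus vehicle and 100% = wells without tunicamycin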
# Peg3 prom inh: inhibitors of Peg3 promoter | HeLa PEG-Prom luciferase reporter, luminescence, overnight | inhibition, % at 20 µM | hit rate 1.7% among 360,000 | AID 588405;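 active = inhibition of at least 50% at 20 µM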
# HIF-2a inh: HIF-2a inhibition. inhibition, % at 18.8 µM. hit rate 0.72% among 360,000. AID 624352. 786-0 RCC cells HIF-2a reporter, luciferase luminescence, overnight;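 active = inhibition of the luminescence signal of 40% or more relative to plate controls, in a single-dose primary screen at 18.75 µM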
# KKLEB tox: counter-screen for CF NF-kB inhibitors: cytotoxicity; activity change (cytotoxicity), % at 5 µM; KKLEB CF airway cells viability, ATPlite luminescence, overnight; active compounds read low; cells stimulated with P. aeruginosa culture filtrate; hit rate 0.36% among 360,000;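 active = corrected activity change at or below -50% at 5 µM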
# TRPM1 prom inh: MITF TRPM1 promoter inhibition in SK-MEL-5 cells | SK-MEL-5 TRPM1 promoter luciferase, 24 h | inhibition, % at 12.5 µM | hit rate 0.83% among 330,000 | AID 488899;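 active = mean inhibition across replicates of 60% or more, whatever share of single replicates reaches that level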
# CF NFkB inh: cystic fibrosis NF-kB activation inhibition; hit rate 0.86% among 360,000; inhibition, % at 5 µM; AID 588850; KKLEB NF-kB-GFP reporter, PAF-induced, GFP fluorescence overnight;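 active = at least 50% inhibition at 5 µM, scaled per plate between neutral and stimulator controls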;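 also: PAF is a Pseudomonas aeruginosa culture filtrate used as stimulus; plate controls were PAF-stimulated DMSO wells for no effect and unstimulated DMSO wells for full effect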
# * = called active by the depositor; · = not tested or not shown; ! = not active in a repeat.
SMILES,CHOP inhibitor,Peg3 prom inh,HIF-2a inh,KKLEB tox,TRPM1 prom inh,CF NFkB inh
CC[C@@]12C(=O)N(c3ccc(C)cc3)C(=O)N1[C@H](c1cccc(C)c1)[C@@H]1C(=O)N(Cc3ccccc3)C(=O)[C@@H]12,·,4,3,-2,-7,-2
CCOC(=O)c1ccc(NC(=O)c2nc[nH]c2C(=O)NCCCCCNC(=O)OC(C)(C)C)cc1,31,70*,-1,-16,6,20
Cc1ccc(C)c(Oc2ncnc(N)c2[N+](=O)[O-])c1,-9,1,17,1,7,-5
CCCNC(=O)Cn1cnc2sc(C(=O)N3CCN(Cc4ccc5c(c4)OCO5)CC3)c(C)c2c1=O,21,8,19,10,11,17
CCOC(=O)c1ccc(-c2ccc3ncnc(NCc4csc(C)n4)c3c2)o1,·,11,-12,2,·,-5
CC(=O)OC1COC(N2CCc3cc(Br)c([N+](=O)[O-])cc32)C(OC(C)=O)C1OC(C)=O (stereo unspecified),89*,18,13,-1,0,13
O=C(CCCCCNc1nc(=S)[nH]c2ccccc12)NCCc1ccc(Cl)cc1,83*,8,11,-4,6,-17
CCn1c(=O)[nH]c2cc(C(=O)Nc3cc(C)cc(C)c3)ccc2c1=O,89*,9,7,5,-7,12
COc1ccccc1N=c1oc2c(OC)cccc2cc1C(=O)NCc1ccco1,83*,-106,4,-6,-63,7
Cc1ccccc1NC1=C/C(=N\S(=O)(=O)c2ccc(C(=O)O)cc2)c2ccccc2C1=O,·,101*,56*,-56*,22,100*
CCOC(=O)N1CCN(S(=O)(=O)c2ccc(C(=O)Nc3sc4c(c3C(N)=O)CCN(CC)C4)cc2)CC1,·,76*,-8,-7,21,22
CN(C)c1nc(-c2ccccn2)nnc1-c1ccccc1,50,53*,8,-15,78*,19
COc1ccc(Cl)cc1C(=O)Nc1ccc(NC(C)=O)cc1,-3,-11,-23,2,1,-9
CC(C)Nc1nc(Oc2ccc(Cl)cc2)cc(C(F)(F)F)n1,74*,-1,-19,4,5,-2
O=c1o[nH]c(-c2ccccc2)c1-c1ccccc1,·,-2,7,4,·,-10
Cc1ccc(S(=O)(=O)N2CCN(C(=O)N(C)C)CC2)cc1C,22,4,1,3,-1,-2
Cn1c(SCc2ccc(Cl)cc2)nc(C(F)(F)F)cc1=O,73*,11,11,-9,-10,16
O=C(Nc1ccc(OC(F)(F)F)cc1)c1[nH]ncc1[N+](=O)[O-],-5,-66,7,-10,70*,31
COC(=O)C1=C(C(=O)OC)[C@]2([C@@H]3CC=CCN[C@@H](Cc4ccccc4)C(=O)N3Cc3ccccc3)C=C[C@H]1O2,·,-111,5,-8,4,31
NC(=O)CC(NC(=O)Cc1cccc2ccccc12)c1ccc(N2CCCCCCC2)c([N+](=O)[O-])c1 (stereo unspecified),·,11,8,32,-4,-34
O=c1cc(N2CCN(c3ccc(F)cc3)CC2)[nH]c(=O)n1C1CCCCC1,72*,31,23,-20,19,14
CC1(C)CC1C(=O)Nc1ccc([N+](=O)[O-])cc1Br (stereo unspecified),-5,-14,-13,-4,-19,9
CCOC(=O)C1=C(c2ccccc2)Nc2ncnn2C1c1ccc(C(=O)O)cc1 (stereo unspecified),0,13,8,3,2,-14
CC(=O)C(C(c1ccccc1)N1CCCc2ccccc21)N1CCOCC1 (stereo unspecified),·,-26,-25,8,8,-1
CC(C)Nc1ncnc2c1cnn2-c1ccc(Cl)cc1,75*,-118,-118,-10,·,3
SMILES,CHOP inhibitor,Peg3 prom inh,HIF-2a inh,KKLEB tox,TRPM1 prom inh,CF NFkB inh
O=C(NCc1cccnc1)c1cc(C2CCCCN2C(=O)CCCc2ccccc2)on1 (stereo unspecified),·,8,23,28,·,-55
COc1ccccc1N1CCN(C(=O)CCn2c(=O)[nH]c3ccccc3c2=O)CC1,-7,3,10,-1,17,-6
COc1ccccc1OCC(=O)Sc1ccc(C)cc1,75*,-3,-16,6,6,0
CCN1C(=O)C(O)(CC(=O)/C=C/C=C/c2ccccc2)c2ccccc21 (stereo unspecified),-15,2,13,0,2,2
COc1ccc(C(=O)/C=C/c2ccc(O)cc2)c2c1CC(O)C(C)(C)O2 (stereo unspecified),·,13,12,-13,12,44
COC(=O)c1c(NC(=O)c2ccc(C(=O)c3ccccc3)cc2)sc2c1CC(C)(C)NC2(C)C,·,94*,7,-21,·,13
C[N+](C)(C)CCC(=O)N1C/C(=C/c2ccccc2)C(=O)/C(=C\c2ccccc2)C1,·,77*,0,8,3,-118
Fc1cccc(Nc2nc3ccccc3n3nnnc23)c1,87*,-99,-108,-16,-2,-8
Cc1cc2cc(CNC(=O)c3cc4ccccc4o3)ccc2n1C,89*,·,·,·,·,·
O=C(NC(=S)Nc1cccnc1Cl)c1ccc(F)cc1,·,-301,-242,6,-53,3
CCOC(=O)c1cc(OC(C)=O)c2ccc(OC)c(OC)c2c1,·,-59,-41,-5,·,-16
COc1cc(/C=C/C(=O)Nc2ccncc2)cc(OC)c1OC,3,-6,3,7,-15,-10
COC(=O)c1nc2n(n1)C(c1cc(OC)ccc1OC)C(C(=O)OC1CCCCC1)=C(C)N2 (stereo unspecified),80*,-3,-6,-14,6,-26
O=C(Nc1ccccc1O)c1ccc2c(c1)C(=O)N(N1C(=O)c3ccccc3C1=O)C2=O,·,24,13,5,2,-17
CCOC(=O)c1ccc(NC(=O)Cn2nc(C)c3ccccc3c2=O)cc1,·,-9,9,19,16,-4
CCc1ccn2cc(-c3cc(-c4ccccc4)no3)nc2c1,77*,73*,64*,-52*,78*,-27
CCc1ccc(Nc2n[n+](-c3ccccc3)c(-c3ccc(OCc4ccccc4)cc3)s2)cc1,·,7,-13,1,9,12
CC(C)CC(N)c1csc(NC(=O)C(c2ccccc2)c2ccccc2)n1 (stereo unspecified),·,95*,1,-14,·,29
COc1ccc(C=NN=C2c3ccccc3-c3ccccc32)cc1O,·,-32,-56,-6,-22,-5
CCS(=O)(=O)Nc1ccc(-c2cc(-c3ccccc3)c3cc(C)ccc3n2)cc1,87*,11,-3,24,-2,14
